Numbering of substitutions follows the chain as printed.

For eight sequences, binding signal results are on record in article PMC11006913.

Common to all, as to assay: PBM; 200 nM protein, PBS
Common to all, as to settings: dsDNA, one strand shown

Test [1] deals with T1, VENTX (Homo sapiens, UniProt O95231 78-163, R121Q).
T1 sequence: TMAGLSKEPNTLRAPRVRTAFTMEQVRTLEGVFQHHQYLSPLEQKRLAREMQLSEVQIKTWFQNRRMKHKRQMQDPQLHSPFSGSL

Test [2] concerns the target T2, VENTX (Homo sapiens, UniProt O95231 78-163).
T2 sequence: T1 sequence with Q44R

Test [3] deals with T3, VENTX (Homo sapiens, UniProt O95231 78-163, Y115F).
T3 sequence: T1 sequence with Y38F, Q44R

Test [4] deals with HOXD13 (Homo sapiens, UniProt P35453 263-343).
Test [5] concerns the target HOXD13 (Homo sapiens, UniProt P35453 263-343, T313A).
Test [6] concerns the target HOXB9 (Homo sapiens, UniProt P17482 171-250, T197M).
Test [7] has as its target HOXC9 (Homo sapiens, UniProt P31274 178-260, K195R).
Test [8] concerns the target HOXA7 (Homo sapiens, UniProt P31268 116-202).
Test [9] concerns the target HOXC10 (Homo sapiens, UniProt Q9NYD6 254-340).
Test [10] addresses HOXB6 (Homo sapiens, UniProt P17509 132-218, K202E).
Test [11] has as its target ALX4 (Homo sapiens, UniProt Q9H161 200-286, Q225E).
The target of test [12] is HOXB9 (Homo sapiens, UniProt P17482 171-250).
Test [13] deals with HOXC9 (Homo sapiens, UniProt P31274 178-260).
Test [14] deals with HOXD13 (Homo sapiens, UniProt P35453 263-343, T313R).
The target of test [15] is HOXC9 (Homo sapiens, UniProt P31274 178-260, R193K).
Test [16] deals with HOXC10 (Homo sapiens, UniProt Q9NYD6 254-340, K271E).
The target of test [17] is HOXB9 (Homo sapiens, UniProt P17482 171-250, R186Q).
Test [18] concerns the target HOXC9 (Homo sapiens, UniProt P31274 178-260, R222W).
Test [19] addresses HOXA7 (Homo sapiens, UniProt P31268 116-202, W177C).
Test [20] addresses HOXB6 (Homo sapiens, UniProt P17509 132-218).
Test [21] concerns the target CRX (Homo sapiens, UniProt O43186 26-111, R41L).

Chain of HOXA7 (Homo sapiens, UniProt P31268 116-202) (P31268 116-202): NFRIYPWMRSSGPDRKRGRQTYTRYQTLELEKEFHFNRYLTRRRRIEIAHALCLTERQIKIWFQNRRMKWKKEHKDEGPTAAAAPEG
Chain of HOXC9 (Homo sapiens, UniProt P31274 178-260) (P31274 178-260): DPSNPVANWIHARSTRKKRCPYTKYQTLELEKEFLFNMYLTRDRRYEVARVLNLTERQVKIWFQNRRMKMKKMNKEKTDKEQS
Chain of HOXC10 (Homo sapiens, UniProt Q9NYD6 254-340) (Q9NYD6 254-340): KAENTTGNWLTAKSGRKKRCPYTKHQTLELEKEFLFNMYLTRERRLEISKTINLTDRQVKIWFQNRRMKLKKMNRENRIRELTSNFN
Chain of HOXA7 (Homo sapiens, UniProt P31268 116-202, W177C) (P31268 116-202 W177C): as the sequence (P31268 116-202) above, with W62C counted along it
Chain of HOXB9 (Homo sapiens, UniProt P17482 171-250, T197M) (P17482 171-250 T197M): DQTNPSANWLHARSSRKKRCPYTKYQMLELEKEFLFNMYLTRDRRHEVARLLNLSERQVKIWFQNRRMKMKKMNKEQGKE
Chain of HOXC9 (Homo sapiens, UniProt P31274 178-260, R193K) (P31274 178-260 R193K): as the sequence (P31274 178-260) above, with R16K counted along it
Chain of HOXD13 (Homo sapiens, UniProt P35453 263-343) (P35453 263-343): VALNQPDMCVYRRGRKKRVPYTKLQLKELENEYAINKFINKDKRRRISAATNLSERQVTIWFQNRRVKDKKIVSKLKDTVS
Chain of HOXC9 (Homo sapiens, UniProt P31274 178-260, K195R) (P31274 178-260 K195R): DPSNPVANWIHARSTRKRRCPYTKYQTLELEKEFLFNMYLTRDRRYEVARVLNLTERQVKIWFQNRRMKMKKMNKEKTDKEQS
Chain of HOXC10 (Homo sapiens, UniProt Q9NYD6 254-340, K271E) (Q9NYD6 254-340 K271E): as the sequence (Q9NYD6 254-340) above, with K18E counted along it
Chain of HOXD13 (Homo sapiens, UniProt P35453 263-343, T313A) (P35453 263-343 T313A): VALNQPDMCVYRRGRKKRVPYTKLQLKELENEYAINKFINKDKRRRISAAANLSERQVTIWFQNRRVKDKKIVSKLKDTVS
Chain of HOXC9 (Homo sapiens, UniProt P31274 178-260, R222W) (P31274 178-260 R222W): as the sequence (P31274 178-260) above, with R45W counted along it
Chain of HOXB6 (Homo sapiens, UniProt P17509 132-218) (P17509 132-218): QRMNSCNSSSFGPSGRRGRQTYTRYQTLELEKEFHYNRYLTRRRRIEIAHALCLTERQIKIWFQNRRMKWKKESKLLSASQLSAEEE
Chain of HOXD13 (Homo sapiens, UniProt P35453 263-343, T313R) (P35453 263-343 T313R): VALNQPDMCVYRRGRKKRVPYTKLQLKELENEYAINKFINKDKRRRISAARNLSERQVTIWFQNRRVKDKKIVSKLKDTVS
Chain of HOXB6 (Homo sapiens, UniProt P17509 132-218, K202E) (P17509 132-218 K202E): as the sequence (P17509 132-218) above, with K71E counted along it
Chain of HOXB9 (Homo sapiens, UniProt P17482 171-250, R186Q) (P17482 171-250 R186Q): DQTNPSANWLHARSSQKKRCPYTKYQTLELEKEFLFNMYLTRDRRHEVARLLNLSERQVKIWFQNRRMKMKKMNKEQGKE
Chain of HOXB9 (Homo sapiens, UniProt P17482 171-250) (P17482 171-250): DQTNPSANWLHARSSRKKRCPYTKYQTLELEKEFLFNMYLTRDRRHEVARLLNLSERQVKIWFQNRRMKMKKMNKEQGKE
Chain of ALX4 (Q9H161 200-286 Q225E): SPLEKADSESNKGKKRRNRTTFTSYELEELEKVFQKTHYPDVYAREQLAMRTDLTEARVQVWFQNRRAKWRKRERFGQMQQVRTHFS
Chain of CRX (O43186 26-111 R41L): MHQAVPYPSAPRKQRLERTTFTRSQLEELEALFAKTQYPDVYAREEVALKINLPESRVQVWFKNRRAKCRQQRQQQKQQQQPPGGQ

In the case of ACTTATAA, the binding signal was 9.95 upbm affinity estimate (log intensity, higher = more binding, comparable within an allelic series) in test [1]; 10.5 upbm affinity estimate (log intensity, higher = more binding, comparable within an allelic series) in test [2]; 10 upbm affinity estimate (log intensity, higher = more binding, comparable within an allelic series) in test [3]; 11.3 upbm affinity estimate (log intensity, higher = more binding, comparable within an allelic series) in test [4]; 11 upbm affinity estimate (log intensity, higher = more binding, comparable within an allelic series) in test [5].
Regarding CCCATTAC, the binding signal was 11.4 upbm affinity estimate (log intensity, higher = more binding, comparable within an allelic series) in [1]; 12.4 upbm affinity estimate (log intensity, higher = more binding, comparable within an allelic series) in test [2]; 11.2 upbm affinity estimate (log intensity, higher = more binding, comparable within an allelic series) in [3].
Take AGCCCGGA: the binding signal in test [1] was 8.11 upbm affinity estimate (log intensity, higher = more binding, comparable within an allelic series); in [2], 7.92 upbm affinity estimate (log intensity, higher = more binding, comparable within an allelic series); in [3], 8.12 upbm affinity estimate (log intensity, higher = more binding, comparable within an allelic series).
Consider CCCGATTA, for which the binding signal in test [1] is 10.4 upbm affinity estimate (log intensity, higher = more binding, comparable within an allelic series); in test [3], 10.6 upbm affinity estimate (log intensity, higher = more binding, comparable within an allelic series).
On to GCAATAAA, for which the binding signal in test [6] is 10 upbm affinity estimate (log intensity, higher = more binding, comparable within an allelic series); in test [7], 13.2 upbm affinity estimate (log intensity, higher = more binding, comparable within an allelic series); in test [8], 11.2 upbm affinity estimate (log intensity, higher = more binding, comparable within an allelic series); in [9] it was 12.8 upbm affinity estimate (log intensity, higher = more binding, comparable within an allelic series); in test [10], 9.94 upbm affinity estimate (log intensity, higher = more binding, comparable within an allelic series); in [11], 10.5 upbm affinity estimate (log intensity, higher = more binding, comparable within an allelic series). Also, the binding signal is 12.6 upbm affinity estimate (log intensity, higher = more binding, comparable within an allelic series) in test [12]; 13.3 upbm affinity estimate (log intensity, higher = more binding, comparable within an allelic series) in [13]; 11 upbm affinity estimate (log intensity, higher = more binding, comparable within an allelic series) in [14]; 13.1 upbm affinity estimate (log intensity, higher = more binding, comparable within an allelic series) in [15]; 12.3 upbm affinity estimate (log intensity, higher = more binding, comparable within an allelic series) in test [4]; 12.3 upbm affinity estimate (log intensity, higher = more binding, comparable within an allelic series) in test [16]. Besides, the binding signal in test [5] was 12.1 upbm affinity estimate (log intensity, higher = more binding, comparable within an allelic series); in [17], 12.3 upbm affinity estimate (log intensity, higher = more binding, comparable within an allelic series); in [18], 11.4 upbm affinity estimate (log intensity, higher = more binding, comparable within an allelic series); in test [19], 8.8 upbm affinity estimate (log intensity, higher = more binding, comparable within an allelic series); in test [20], 11.7 upbm affinity estimate (log intensity, higher = more binding, comparable within an allelic series).
On to CCTAATCG, for which the binding signal was 11.4 upbm affinity estimate (log intensity, higher = more binding, comparable within an allelic series) in test [1]; 12.5 upbm affinity estimate (log intensity, higher = more binding, comparable within an allelic series) in test [2]; 11.3 upbm affinity estimate (log intensity, higher = more binding, comparable within an allelic series) in [3]; 10.8 upbm affinity estimate (log intensity, higher = more binding, comparable within an allelic series) in test [21].
Consider ATTATTAC, for which the binding signal in [6] was 10 upbm affinity estimate (log intensity, higher = more binding, comparable within an allelic series); in test [7], 12.5 upbm affinity estimate (log intensity, higher = more binding, comparable within an allelic series); in test [8], 11.2 upbm affinity estimate (log intensity, higher = more binding, comparable within an allelic series); in test [9], 12.1 upbm affinity estimate (log intensity, higher = more binding, comparable within an allelic series); in test [10], 10 upbm affinity estimate (log intensity, higher = more binding, comparable within an allelic series); in test [13] it was 12.6 upbm affinity estimate (log intensity, higher = more binding, comparable within an allelic series). Further, the binding signal in test [15] is 12.5 upbm affinity estimate (log intensity, higher = more binding, comparable within an allelic series); in [16], 11.6 upbm affinity estimate (log intensity, higher = more binding, comparable within an allelic series); in test [18], 11 upbm affinity estimate (log intensity, higher = more binding, comparable within an allelic series); in [19], 8.99 upbm affinity estimate (log intensity, higher = more binding, comparable within an allelic series); in test [20], 11.7 upbm affinity estimate (log intensity, higher = more binding, comparable within an allelic series).
Consider CCCATAAA, for which the binding signal in test [6] is 9.63 upbm affinity estimate (log intensity, higher = more binding, comparable within an allelic series); in test [7], 12.8 upbm affinity estimate (log intensity, higher = more binding, comparable within an allelic series); in test [8], 10.4 upbm affinity estimate (log intensity, higher = more binding, comparable within an allelic series); in test [9] it was 12.5 upbm affinity estimate (log intensity, higher = more binding, comparable within an allelic series); in test [12], 12.2 upbm affinity estimate (log intensity, higher = more binding, comparable within an allelic series); in test [13], 13 upbm affinity estimate (log intensity, higher = more binding, comparable within an allelic series). Further, the binding signal in test [14] is 11 upbm affinity estimate (log intensity, higher = more binding, comparable within an allelic series); in test [15] it was 12.8 upbm affinity estimate (log intensity, higher = more binding, comparable within an allelic series); in [4], 12.3 upbm affinity estimate (log intensity, higher = more binding, comparable within an allelic series); in test [16], 11.9 upbm affinity estimate (log intensity, higher = more binding, comparable within an allelic series); in test [5], 12 upbm affinity estimate (log intensity, higher = more binding, comparable within an allelic series); in test [17] it was 12 upbm affinity estimate (log intensity, higher = more binding, comparable within an allelic series). Also, the binding signal in test [18] was 11.2 upbm affinity estimate (log intensity, higher = more binding, comparable within an allelic series); in [19] it was 8.63 upbm affinity estimate (log intensity, higher = more binding, comparable within an allelic series).
